Molecules are shown by their SMILES. The campaign covered roughly 310,000 compounds. About 14,000 (4.5%) showed an effect of 50% or more. The effect is printed as a negative number. The full list was thinned out, with strong results kept by preference.
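Note: peak tail current of the secondary pulse compared with the same well before compound.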

In this assay the target is human ether-à-go-go-related gene (hERG) potassium channel (human, UniProt Q12809). Kind of assay: primary screen, population patch clamp on CHO cells stably expressing hERG; higher = less effect of the substance.
Sequence of human ether-à-go-go-related gene (hERG) potassium channel (Q12809 whole entry, looked up): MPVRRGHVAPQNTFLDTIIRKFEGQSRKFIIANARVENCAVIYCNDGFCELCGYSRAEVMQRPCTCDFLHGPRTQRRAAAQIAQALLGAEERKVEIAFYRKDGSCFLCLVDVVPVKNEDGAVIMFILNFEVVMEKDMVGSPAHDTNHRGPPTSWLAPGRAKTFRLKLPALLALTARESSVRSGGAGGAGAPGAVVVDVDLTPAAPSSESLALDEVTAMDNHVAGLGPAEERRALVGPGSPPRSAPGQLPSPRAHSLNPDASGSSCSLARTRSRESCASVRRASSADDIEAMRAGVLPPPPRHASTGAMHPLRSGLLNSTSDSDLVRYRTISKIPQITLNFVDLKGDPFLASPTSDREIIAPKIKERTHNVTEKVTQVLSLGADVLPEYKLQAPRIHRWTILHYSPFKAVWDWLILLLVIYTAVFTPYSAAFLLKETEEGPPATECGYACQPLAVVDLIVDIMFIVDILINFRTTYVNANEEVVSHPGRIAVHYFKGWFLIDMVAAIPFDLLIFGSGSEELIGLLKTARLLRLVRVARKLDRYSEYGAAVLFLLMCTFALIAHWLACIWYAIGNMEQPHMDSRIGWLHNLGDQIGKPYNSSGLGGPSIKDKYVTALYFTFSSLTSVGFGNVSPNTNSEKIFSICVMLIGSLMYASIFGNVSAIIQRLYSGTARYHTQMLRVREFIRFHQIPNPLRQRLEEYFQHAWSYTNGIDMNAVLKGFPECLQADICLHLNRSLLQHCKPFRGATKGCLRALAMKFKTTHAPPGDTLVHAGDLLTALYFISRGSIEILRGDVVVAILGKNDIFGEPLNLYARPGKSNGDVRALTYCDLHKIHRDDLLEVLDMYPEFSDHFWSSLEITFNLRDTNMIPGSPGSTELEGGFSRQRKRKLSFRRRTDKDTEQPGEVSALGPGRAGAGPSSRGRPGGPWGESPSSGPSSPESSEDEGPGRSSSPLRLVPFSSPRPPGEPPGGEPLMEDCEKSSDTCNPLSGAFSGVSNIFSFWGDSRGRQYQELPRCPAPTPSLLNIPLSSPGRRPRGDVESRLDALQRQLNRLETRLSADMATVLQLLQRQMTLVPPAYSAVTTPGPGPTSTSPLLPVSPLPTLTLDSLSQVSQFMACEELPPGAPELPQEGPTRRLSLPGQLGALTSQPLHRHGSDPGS
With `COc1cccc(OCC(O)CN2CCN(C)CC2)c1.O=C(O)C(=O)O` (stereo not shown), the “hERG current change (%, negative = inhibition) at 10uM” value was determined as 16.2%.
Turning to `CSc1ccc(C(=O)NCC(c2ccco2)N(C)C)cc1[N+](=O)[O-]` (stereo not shown), the “hERG current change (%, negative = inhibition) at 10uM” value is reported as 17.8%.
The figure for `O=C(CCc1ccccc1)NNC(=O)Cc1ccc(Cl)cc1` is 13.1%.
With `O=C(c1ccco1)N1CCN(Cc2nc3ccc([N+](=O)[O-])cc3c(=O)n2-c2ccccc2F)CC1`, the “hERG current change (%, negative = inhibition) at 10uM” value is listed as -68.3%.
Under `Cc1oc(-c2cccc(Cl)c2)nc1CN1CCCC(C(=O)NCCCN2CCOCC2)C1` (stereo not shown) stands -28.1%; under `Cc1cc2c(cc1S(=O)(=O)Nc1ccc(OC(F)(F)F)cc1)OCC(=O)N2`, -42.5%.
On to `Cc1ccc(Cn2c(Cc3ccccc3)nc3ccccc32)cc1`, for which the “hERG current change (%, negative = inhibition) at 10uM” value is -10.1%.
For `COCCCC1CCN(Cc2nc(Cc3ccccc3Cl)no2)CC1`, the “hERG current change (%, negative = inhibition) at 10uM” value is 5.07%.
The figure for `CCCc1cc(=O)n2nc(N3CCC(C(=O)NCc4ccc(C)o4)CC3)sc2n1` is -61.6%; for `CCC(=O)N1CCC2(CC1)Oc1ccc(Cl)cc1C(=O)C21CC(c2cccnc2)=NO1` (stereo not shown) it is -15.1%.
Take `C[C@]12C[C@H](O)[C@H]3[C@@H](CCC4=CC(=O)CC[C@@]43C)[C@@H]1CC[C@@H]2C(=O)CO`: the “hERG current change (%, negative = inhibition) at 10uM” value is reported as 0.529%.
The figure for `CCOc1ccc(NS(=O)(=O)c2ccc(OC)c(NC(=O)c3ccc4c(c3)OCCO4)c2)cc1` is -2.7%.
`Cn1c(=O)c(=O)n(C)c2cc(N3CCCCC3)c(NS(=O)(=O)c3ccc(Br)cc3)cc21`: the “hERG current change (%, negative = inhibition) at 10uM” value is on record as -65.1%.
Under `Cc1cc(Nc2ccc(C)c(C)c2)c2ccccc2n1` stands -66.9%.
Turning to `CCN(Cc1ccccc1)Cc1c(F)cccc1F`, the “hERG current change (%, negative = inhibition) at 10uM” value is reported as -0.224%.
Under `CCn1c(-c2cccs2)nc2ccccc21` stands -11.4%; under `COc1ccccc1CC(=O)N(Cc1ccccc1)c1ccc(C)cc1`, -16%.
The figure for `CC(=O)c1ccc(OCc2cc(C(=O)N(C)Cc3nc4c(C)cccc4[nH]3)no2)cc1` is -10.7%; for `Cc1cc(Cl)ccc1OCC(O)CN1C(C)CCCC1C.Cl` (stereo not shown) it is -73.2%.
The figure for `O=C(c1cc2ccccc2oc1=O)N(Cc1ccco1)Cc1cccs1` is -58.3%.
`CNC(=O)Nc1ccc(Cl)cc1`: the “hERG current change (%, negative = inhibition) at 10uM” value was 7.56%.
Under `O=C(Nc1ccccc1Cl)c1cc[n+]([O-])cc1` stands 27.8%.
The figure for `COc1ccccc1/C=C/CN1CCCC(CO)(CCc2ccccc2)C1` (stereo not shown) is -74.7%; for `CCCCn1c(SCc2ncc(-c3ccccc3)o2)nc2cc(S(N)(=O)=O)ccc21` it is -50.5%; for `Cc1ccc(NC(=O)CCN2C(=O)C3CCCCC3C2=O)c(O)c1` (stereo not shown) it is 11.9%.
With `CS(=O)(=O)N(Cc1ccccc1)c1ccc(C(=O)Nc2ccccc2Sc2ccccc2)cc1`, the “hERG current change (%, negative = inhibition) at 10uM” value is listed as 1.8%.
Consider `Cc1cccc(CSc2nnc(-c3ccccn3)n2N)c1`, for which the “hERG current change (%, negative = inhibition) at 10uM” value is 2.88%.
The figure for `Cc1ccc(C(=O)Nc2cccc(C(F)(F)F)c2)cc1Nc1cnccn1` is -38.4%; for `Cl.N#Cc1cccc(C(c2nnnn2Cc2ccccc2)N2CCCC2)c1` (stereo not shown) it is -22.7%; for `Cc1cc(C(=O)Nc2nc3ccc(Cl)cc3s2)nn1C` it is 5.89%.
The figure for `Nc1c(C=C2C=CC(=O)C=C2)c(=O)nc2sc(CC(=O)N3CCCCC3)nn12` is 15.6%.
The figure for `CCN(CC)CCCNC(=O)C1c2ccccc2C(=O)N(C)C1c1ccc(OC)cc1` (stereo not shown) is 6.8%.
In the case of `COc1ccc(NC(=S)NCCN2CCOCC2)cc1`, the “hERG current change (%, negative = inhibition) at 10uM” value turned out to be 21.7%.
The figure for `c1ccc(C2CN3CCC2CC3)cc1` (stereo not shown) is -5.74%.
The figure for `Oc1c(/C=C/C=C/C=Nc2ccccc2)sc(=S)n1Cc1ccccc1` is -5.14%.
The figure for `COC(=O)[C@@]12CCCN1[C@H](c1ccc(-c3ccccc3)cc1)[C@@H]1C(=O)N(C)C(=O)[C@@H]12.O=C(O)C(F)(F)F` is -6.67%; for `Cc1cccc(NC(=O)CSc2nnc(C)c(C)n2)c1` it is 15.3%.
For `CN(C)c1ccc(CN(Cc2ccco2)C(=O)c2ccco2)cc1`, the “hERG current change (%, negative = inhibition) at 10uM” value came out at -30.1%.
The figure for `CCOc1cc(CNc2ccc(N(C)C)cc2)cc(Br)c1OCC(=O)NC(C)(C)C` is -17%; for `Cc1ccc(N(CCCCN2C(=O)c3ccccc3C2=O)C(=O)c2ccc(Cl)s2)cc1` it is 2.79%.
Under `O=C1NC(Cc2ccccc2)C(=O)N1Cc1cc([N+](=O)[O-])cc2c1OCOC2` (stereo not shown) stands 7.47%; under `CCCN1CCCC(C(=O)c2cc(C)c(OC)c(C)c2)C1` (stereo not shown), -3.65%.
The figure for `C/C=C/c1ccc(OCC(=O)N2CCc3cc(OC)c(OC)cc3C2)c(OC)c1` is -12.4%.

These data come from paper PMC4336329 (PLoS ONE, 2015).
